Pf growth 96h: P. falciparum growth inhibition at 96 hours | P. falciparum luciferase reporter growth, 96 h | Potency, µM (doses to about 28.7 µM), for inactives: at the highest dose activity change, negative = inhibition, hits mostly inhibitors | hit rate 6.9% among 320,000 | AID 504834; note: potency is the fitted concentration of half-maximal effect
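Cell-based qHTS: luciferase-tagged P. falciparum in erythrocytes (2% hematocrit, 0.05% parasitemia final) incubated with compounds for 96 hours, 37 C, 5% CO2; luciferase detection reagent then added and luminescence measured.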
Sm TGR inh: inhibitors of Schistosoma mansoni thioredoxin glutathione reductase | hit rate 3% among 360,000 | Potency, µM (top dose mostly 114 µM), inactives show at the highest dose activity change, negative = inhibition, usual class: inhibitors | purified TGR, DTNB reduction, TNB absorbance 405 nm | Q962Y6 | AID 485364; note: potency is the fitted concentration of half-maximal effect; nearly all actives have a fitted effect of over 60% in size
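First, TGR (20 nM dispensed) and NADPH were mixed with compound. Second, a 15 min room-temperature incubation followed. Third, further NADPH and then DTNB were added to start the reaction. Finally, TNB absorbance was monitored kinetically.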
FBPA Giardia inh: Giardia lamblia aldolase inhibition; hit rate 0.71% among 290,000; Potency, µM (highest dose often 59.6 µM), for the others: top-dose activity, negative = inhibition, hits mostly inhibitors; A8B2U2; purified Giardia FBPA; note: potency is the fitted concentration of half-maximal effect; nearly all actives have a fitted effect of over 55% in size
Target sequence (A8B2U2 whole entry, looked up): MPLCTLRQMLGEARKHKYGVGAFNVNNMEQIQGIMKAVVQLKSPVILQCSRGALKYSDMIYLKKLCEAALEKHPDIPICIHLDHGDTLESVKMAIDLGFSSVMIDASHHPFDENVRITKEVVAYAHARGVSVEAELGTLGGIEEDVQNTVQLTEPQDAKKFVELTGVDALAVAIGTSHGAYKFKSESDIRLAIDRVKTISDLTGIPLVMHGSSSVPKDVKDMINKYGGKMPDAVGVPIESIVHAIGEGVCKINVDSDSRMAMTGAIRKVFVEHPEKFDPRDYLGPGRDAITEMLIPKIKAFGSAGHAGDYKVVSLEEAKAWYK
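40 nM FBPA preincubated 10 min at RT with compound (up to 57.5 uM final), then substrate plus GAPDH/TPI/NAD/arsenate coupling and diaphorase/resazurin added. Fluorescence read after 20 min at RT, 525/598 nm.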
Pf growth 48h: P. falciparum growth inhibition at 48 hours (one generation). P. falciparum luciferase growth in erythrocytes, 48 h. Potency, µM (titrated, usually from 28.7 µM), without a hit: at the highest dose activity change, negative = inhibition, hits mostly inhibitors. hit rate 5.9% among 310,000. AID 504832; note: potency is the fitted concentration of half-maximal effect
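First compound was added to culture medium, then infected red cells at 0.1% parasitemia and 2% hematocrit (final). After incubation at 37 C under 5% CO2, luciferase detection reagent was dispensed and light output recorded.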
HCMV antiviral: blocks human cytomegalovirus replication; HFF cells, HCMV-luciferase reporter, 72 h; stronger effect = lower value; activity change, negative = inhibition, % at 57.5 µM; hit rate 4.5% among 410,000; in the data active = activity change below about -60%; inconclusive = no clear call, values can overlap the other calls; inactive = above about -39%
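Two compound doses tested in HFFs infected with HCMV-luciferase, MOI 1 PFU/cell, 72 h at 37C. Lysate luminescence read with OneGlo; data normalized against buffer-only and 10uM Salinomycin inhibitor controls.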
* = called active by the depositor; u = inconclusive; x = no result given; + = active, no number; [ ] = dose if it differs, or a comment. Compounds with a hit are over-represented: about 14% of the library has one in this group of screens. Unless noted, calls come from the whole dose curve; as a rule, active = well fitted curve in the direction sought with a large enough effect; inconclusive = small, poorly fitted or top-dose-only effect, or another doubt; inactive = no such curve, though single readings can be large; an effect the other way counts as inactive or inconclusive. % is set by controls: 0 for no effect and ±100 for the full control effect.

SMILES	Pf growth 96h	Sm TGR inh	FBPA Giardia inh	Pf growth 48h	HCMV antiviral
COc1ccc([C@@H]2[C@@H]3C(=O)N(C(C)(C)C)C(=O)[C@@H]3[C@]3(Cc4ccccc4)C(=O)N(c4ccc(Br)cc4)C(=O)N23)cc1	5.2µM*	-23%	9%	4.1µM*	x
COc1cc(NC(=O)c2ccc(Cl)cc2Cl)ccc1-c1cc2ccccc2oc1=O	-17%	-1%	5%	-1%	-91*
O=C(NCCNc1cc(Cl)ccc1[N+](=O)[O-])c1ccco1	u	-5%	-6%	u	-75*
S=C(NCC1CCCO1)Nc1ccc(Nc2ccccc2)cc1 (centres undefined)	12µM*	x	0%	-8%	-69*
COc1cccc(C2C(C#N)=C(N)N(N(C)C)C3=C2C(=O)CC(C)(C)C3)c1OC (centres undefined)	-7%	13%	-18%	u	2
O=C1OC(c2ccccc2)=N/C1=C\C=C\c1ccco1	19%	u	-1%	13%	-10
Clc1cccc(CSc2ccc(-c3ccco3)nn2)c1	11%	7.1µM*	-1%	38%	45
CC(C)(C)C(=O)N1CCN(c2ccc(NC(=O)c3ccco3)cc2)CC1	u	11%	x	-29%	20
COc1ccc2nc(NC(=O)c3cccc(-c4cc5ccccc5oc4=O)c3)sc2c1	4.7µM*	-6%	-1%	u	1
O=c1[nH]c(CSc2ncccn2)nc2c1cnn2-c1ccccc1	0%	-9%	4%	14%	62
CCCCn1cnc2c(c(CC#N)nn2-c2ccccc2)c1=N	x	x	x	x	-24
CCCCCOc1ccc(C2c3c(oc4ccccc4c3=O)C(=O)N2c2nc(C)c(C)s2)cc1OCC (centres undefined)	x	-1%	x	x	-13
COCc1cc(C)nc(SCC(=O)Nc2cccc3cccnc23)c1C#N	12µM*	-1%	3%	15%	-12
CCCN1C(=O)C(NC(C)=O)c2ccccc21 (centres undefined)	x	6%	1%	-5%	42
N#Cc1ccccc1OCC(=O)NCCNC(=O)COc1ccccc1C#N	u	-5%	x	u	13
CC(=O)N1CCc2cc(NC(=O)C3(C)CCN3Cc3ccccc3Cl)ccc21 (centres undefined)	x	x	x	x	-78*
O=C(Nc1ccc(N2CCOCC2)cc1)c1c(F)cccc1Cl	6%	1%	-5%	7%	u
O=C(CCSCc1ccc(Cl)cc1)N1CCN(c2ccccc2F)CC1	x	1%	x	x	-33
CC(C)CN1CCC(=O)N(CCN=[N+]=[N-])CC1	u	4%	-11%	-27%	32
CCOC(=O)n1c(=O)oc2cc(S(=O)(=O)N3CCCCC3)ccc21	0.0029µM*	-21%	-4%	u	18
O=C(CN(C(=O)c1csnn1)c1ccc(Cl)cc1)NCCc1ccccc1	u	3%	16%	13µM*	15
CC[C@@]1(O)C(=O)OCc2c1cc1n(c2=O)Cc2cc3c(N)cccc3nc2-1	1.2µM*	u	u	1.9µM*	-99*
Cc1ccnc(N=O)c1	x	x	x	x	1
Cc1ccc(NC(=O)CSc2ccc3nnc(-c4cccnc4)n3n2)cc1	33%	-19%	x	-2%	28
CN(C)CCNC(=O)c1cccc(-c2cnc3c(NC=O)cc(-c4cccc(F)c4)cn23)c1	x	x	x	x	-87*
SMILES	Pf growth 96h	Sm TGR inh	FBPA Giardia inh	Pf growth 48h	HCMV antiviral
CN1C2CCC1/C(=C\c1ccccc1F)C(=O)/C2=C/c1ccccc1F	u	20µM*	4%	u	-72*
CCOC(=O)Cc1csc(NS(=O)(=O)c2ccc(Cl)cc2)n1	8.3µM*	-3%	-1%	u	40
CC[C@@]12C(=O)N(c3cccc(Br)c3)C(=O)N1[C@H](c1ccc(OC)cc1)[C@@H]1C(=O)N(C(C)(C)C)C(=O)[C@@H]12	u	-4%	x	u	u
CCCCC#CC1C=CC(Oc2cc(OC)c(OC)c(OC)c2)C(COC(=O)OCC)O1 (centres undefined)	x	x	-11%[12.9 µM]	x	x
COc1ccc2c(c1)Cc1sc(NC(=O)c3ccc(Cl)cc3)nc1-2	x	-25%	x	x	-63*
C/C(=N\NC(=O)CSc1nc2ccccc2s1)c1ccco1	21%	9%	-2%	45%	10
CC1(C)O[C@@H]2O[C@H]([C@H](O)CO/N=C3/[C@H]4O[C@@H]4[C@@H](O)[C@H]4[C@H]3CCn3c(=O)n(-c5ccccc5)c(=O)n34)[C@@H](O)[C@@H]2O1	x	x	-1%[12.9 µM]	x	x
